The results in this text go back to PubChem BioAssay (Tox21).

Results filed as inconclusive are left out. Unmarked numbers belong to inactive results. The source made the active and inactive calls. Unless noted, calls come from the whole dose curve; as a rule, active = well fitted curve in the direction sought with a large enough effect in the repeat runs; inconclusive = weak or mixed curves; inactive = no such curve, though single readings can be large; an effect the other way counts as inactive or inconclusive.

Assay [1] in a line: qHTS assay to identify small molecule antagonists of the estrogen related receptor (ERR) signaling pathway - cell viability counter screen (AID 1224818). Note: potency is the fitted concentration of half-maximal effect.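 Note: viability measured after 17.5 h of compound exposure.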 The method, boiled down:
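Cytotoxicity check run alongside the ERR antagonist screen: cells exposed to test compounds 17.5 h at 37 C, viability taken as CellTiter-Fluor fluorescence intensity.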

Assay [2] is described as follows: qHTS assay to identify small molecule antagonists of the estrogen related receptor (ERR) signaling pathway (AID 1224819; note: nearly all actives have a fitted effect of over 50% in size; note: potency is the fitted concentration of half-maximal effect). The method, boiled down:
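ERR reporter cells were plated at 2,000 cells/well and left 6 h at 37 C/5% CO2 before pin-tool transfer of compounds in DMSO. After 18 h at 37 C, One-Glo was added and luminescence was read 30 min later at room temperature.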

Assay [3] in a line: qHTS assay to identify small molecule agonists of the estrogen related receptor (ERR) signaling pathway (AID 1224820). Put shortly:
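An ERR cell line provided by NTP was seeded at 2,000 cells per well and allowed to settle for 6 h before compounds in DMSO were added. After 18 h at 37 C, luciferase activity was measured by One-Glo luminescence.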

The test system of assay [4] is estrogen-related receptor alpha (ERRalpha) with PGC-1alpha coactivator, human. The experiment in a line: qHTS assay to identify small molecule antagonists of the estrogen related receptor signaling pathway with the pleiotropic PPARgamma coactivator (PGC) (AID 1224821; calls by dose curve;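 note: series mostly up to about 46 µM; lower luminescence signal means antagonism of PGC/ERR signalling; nearly all actives have a fitted effect of over 50% in size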). Put shortly:
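A PGC/ERR cell line supplied by NTP is seeded, allowed 6 h at 37 C, and treated with test compounds in DMSO for 18 h. Signal is then measured as luciferase luminescence using One-Glo.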

Assay [5] in a line: qHTS assay to identify small molecule antagonists of the estrogen related receptor signaling pathway with the pleiotropic PPARgamma coactivator (PGC) cell viability counter screen (AID 1224822; note: potency is the fitted concentration of half-maximal effect;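 note: viability read after 17.5 h compound exposure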). Put shortly:
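Viable cell signal (CellTiter-Fluor, 30 min, 37 C/5% CO2) was measured in PGC/ERR cells after a 17.5 h compound incubation.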

A short description of assay [6]: qHTS assay to identify small molecule agonists of the estrogen related receptor signaling pathway with the pleiotropic PPARgamma coactivator (PGC) (AID 1224823). The method, boiled down:
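Compounds dissolved in DMSO are added by pin tool to PGC/ERR cells that have settled for 6 h, and incubation continues 18 h at 37 C. Reporter output is measured as One-Glo luminescence.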

For the compound `NCCc1c[nH]c2ccc(O)cc12`, the Potency result in assay [1], in assay [2], in assay [3], in assay [4], in assay [5] and in assay [6] was “inactive” in each case.

On to `CNc1ccc2oc(C[C@H]3O[C@@]4(CC[C@H]3C)O[C@H]([C@H](C)C(=O)c3ccc[nH]3)[C@H](C)C[C@H]4C)nc2c1C(=O)O`, for which the values for the Potency in assay [1], in assay [2] and in assay [5] were 10.6 µM (active), 2.37 µM (active) and 9.44 µM (active), respectively. For the same compound, the Potency entry in assay [3] and in assay [6] was “inactive” throughout.

`COc1ccc2c(c1O)-c1cccc3c1[C@@H](C2)N(C)CC3`: the Potency entry in assay [1], in assay [2], in assay [3], in assay [4], in assay [5] and in assay [6] was “inactive” each time.

Turning to `CNCCc1c[nH]c2ccc(O)cc12`, the Potency entry in assay [1], in assay [2], in assay [3], in assay [4], in assay [5] and in assay [6] was “inactive” each time.

`Oc1ccc2c3c1O[C@H]1c4[nH]c5c(c4C[C@@]4(O)[C@@H](C2)N(CC2CC2)CC[C@]314)C[C@@]1(O)[C@H]2Cc3ccc(O)c4c3[C@@]1(CCN2CC1CC1)[C@H]5O4`: the Potency result in assay [1], in assay [2], in assay [3], in assay [4], in assay [5] and in assay [6] was “inactive” in each case.

As to `c1ccc2sc(C3(N4CCCCC4)CCCCC3)cc2c1`, the Potency entry in assay [1], in assay [2], in assay [3], in assay [4] and in assay [6] was “inactive” in each case.

With `C[N+]1(C)CCOC(O)(c2ccc(-c3ccc(C4(O)C[N+](C)(C)CCO4)cc3)cc2)C1` (centres undefined), the Potency entry in assay [1], in assay [2], in assay [4], in assay [5] and in assay [6] was “inactive” each time.
